molecular target: Glucose transporter (Leishmania mexicana) (UniProt O61059); assay: ST_JUDE_LEISH: Cytotoxicity at 2uM final concentration against transgenic Leishmania Mexicana promastigotes LmGT2 that are glucose transport deficient and complemented with the L. Mexicana glucose transporter 2. Activity is measured by DNA content using SYBR green in vitro; assay type: functional

Row | Compound | inhibition
1 | CNCCNCc1cccc(-c2cccc(-c3nc4cccc(C)c4[nH]3)c2)c1 | 0.35%
2 | CC(C)Cn1ncc2c3c(N)nc(N)nc3ccc21 | 4.36%
3 | CC1Cc2ccccc2N1CC(=O)Nc1cc(C(F)(F)F)ccc1-n1cncn1 (configuration not stated) | -1.95%
4 | COc1ccc(O)cc1/C=N/Nc1ccnc2cc(Cl)ccc12 | 9.21%
5 | Cc1cccc2nc(-c3ccc(-c4ccc(CNCc5ccc(CN)cc5)cc4)s3)[nH]c12 | 0.48%
6 | CCCCCCCN1CCC(CC(=O)Nc2ccnc3ccc(OC)cc23)C(CC)C1 (configuration not stated) | -0.31%
7 | O=C1NC(=O)C(c2cccc(NC(=O)c3ccncc3)c2)=C1c1ccccc1 | -4.34%
8 | CCCCCCNC(=O)C1Cc2c([nH]c3ccc(F)cc23)C2(CCN(Cc3ccccc3)CC2)N1 (configuration not stated) | 7.57%
9 | COc1ccc(CN2CCC(NCc3cccc([N+](=O)[O-])c3)CC2)cc1 | 6.36%
10 | CC(CON1C(N)=NC(N)=NC1(C)C)Cc1ccc(Cl)cc1Cl (configuration not stated) | -0.29%
11 | NC(=O)c1cc2nc(Nc3ccc(F)cc3)nc(NC3CCC3)c2[nH]1 | -0.6%
12 | O=C(N[C@@H](Cc1ccccc1)CN1CCC(Oc2ccc(F)cc2)CC1)c1ccc(OCCCN2CCCCC2)cc1 | 13.4%
13 | Oc1ccc(Nc2ccnc3cc(Cl)ccc23)cc1 | 4.27%
14 | CCCCc1ccc(NC(=O)Nc2cccc(CCNCc3ccccc3)c2)cc1 | 10.2%
15 | O=C1CSc2ccc(CNC3CCN(CCc4c(F)cnc5ccc(F)cc45)CC3)nc2N1 | -1.74%
16 | CC1(C)CC(NC(=O)NC2CCN(Cc3ccccc3)CC2)CC(C)(CNC(=O)NC2CCN(Cc3ccccc3)CC2)C1 (configuration not stated) | 1.3%
17 | CCN(CCCN1CCCCC1)c1cc(C)nc(Nc2cccc(C(F)(F)F)c2)n1 | 11%
